Assay results taken from PubChem BioAssay (Tox21).
Inconclusive results are not listed. The source made the active and inactive calls. Calls come from the whole dose curve.

Assay: qHTS assay to identify small molecule agonists of the NFkB signaling pathway - cell viability counter screen (AID 1159515); note: nearly all actives have a fitted effect of over 55% in size
Conditions: NFkB-bla ME-180 viability, CellTiter-Glo luminescence, 5 h; series mostly up to 61 µM; activity, negative = cytotoxic: at the top concentration
From the text: National Center for Advancing Translational Sciences [NCATS]
NIH Chemical Genomics Center [NCGC]
U.S. Environmental Protection Agency [EPA]
National Institutes of Environmental Health Sciences [NIEHS]
National Toxicology Program [NTP]
U.S. Food and Drug Administration [FDA]
Transcription factors and their stimulated target gene expression play pivotal roles across many cellular processes including responses to environmental stimuli. Proper regulation of associated pathways is critical to maintain cell health and function. Constitutive activation of transcription factor pathways has been implicated in tumors as it may block cellular functions such as apoptosis and lead to invasion and metastasis. One important transcription factor that stimulates gene expression in response to cytokines, UV radiation, and other stimuli is nuclear factor-kappa B (NFkB). To measure activation of the NFkB pathway, the CellSensor NFkB-bla ME-180 cell line (Life Technologies, Carlsbad, CA) that stably expresses beta-lactamase reporter gene under the regulation of a NF-kB response element was used. This assay allows measurement of the NFkB pathway activity induced by compounds in a ME-180 cell line. This system quantitates NF-kB activity using a FRET-based assay system where beta-lactamase expression disrupts FRET, allowing for fluorescent measurement of activity. This cell line has been used to screen the Tox21 10K compound library and to identify compounds that induce the NFkB pathway activity. The cytotoxicity of the Tox21 compound library against the NFkB-bla ME-180 cell line was tested in parallel by measuring cell viability using the CellTiter-Glo assay in the same wells.
Tox21 Assay Protocol Summary:
NFkB-bla ME-180 cells were dispensed at 2,000 cells/6 uL of assay medium per well into black wall/clear-bottom 1536-well plates using a Multidrop Combi (ThermoFisher Scientific, Waltham, MA) dispenser. After the assay plates were incubated at 37 C and 5% CO2 for an overnight, 23 nL of compounds dissolved in DMSO, positive controls or DMSO only was transferred to the assay plate by a Pintool station (Kalypsys, San Diego, CA). The assay plates were incubated at 37 C and 5% CO2 for 5 hr. One uL of LiveBLAzer B/G FRET substrate (Life Technologies) was added using a Flying Reagent Dispenser (Aurora Discovery, San Diego, CA) and the plates were incubated at room temperature for 1.5 hr. Fluorescence intensity (405 nm excitation, 460 nm and 530 nm emissions) was measured using an Envision plate reader (PerkinElmer, Shelton, CT). For cytotoxicity, 3 ul/well of CellTiter-Glo reagent was added into the assay plates using an FRD. After 30 min incubation at room temperature, the luminescence intensity was measured using a ViewLux plate reader (PerkinElmer).
% is set by controls: 0 for no effect and ±100 for the full control effect.

Row | SMILES | activity, negative = cytotoxic
1 | CC1=NN(c2cc(Cl)c(S(=O)(=O)O)cc2Cl)C(=O)C1N=Nc1ccc(S(=O)(=O)O)cc1 (stereo not given) | 11.1% (inactive)
2 | CC1(O)CSC(C)(O)CS1 (stereo not given) | 8.28% (inactive)
3 | CC[C@H]1CC[C@H](NCc2cc3c(cc2OC)[C@H]2C[C@H]2C(=O)N3C)[C@H](c2ccccc2)N1 | -0.0282% (inactive)
4 | CCOC(=O)CS | 0.179% [at 78.8 µM] (inactive)
5 | OCCN(CCO)CCN(CCO)CCO | 0.247% (inactive)
6 | CC(C)=CCCC(C)CCOC=O (stereo not given) | -0.705% (inactive)
7 | Cc1c(N)cccc1N | 2.22% [at 78.8 µM] (inactive)
8 | O=C1N(c2ccccc2)c2ccccc2C1(Cc1ccncc1)Cc1ccncc1 | -3.15% (inactive)
9 | CCN(CC)CCNC(=O)COc1ccc(Cl)cc1 | 3.33% (inactive)
10 | Clc1cccc(-c2cc(Cl)cc(Cl)c2)c1 | -11% (inactive)
11 | O=C(CCCl)NCc1ccccc1 | -1.22% (inactive)
12 | CC(C)C1=CC2=CC[C@@H]3[C@](C)(CCC[C@@]3(C)C(=O)O)[C@H]2CC1 | -7.79% (inactive)
13 | C=Cc1ccccc1 | 5.21% (inactive)
14 | Cc1nc(-c2ccccn2)ncc1C(=O)Nn1cc(C)c2cc(F)ccc21 | -3.83% (inactive)
15 | CC(=O)OC1C2(C)CCC(C2)C1(C)C (stereo not given) | 8.4% (inactive)
16 | Cn1cnc2c(F)c(Nc3ccc(Br)cc3Cl)c(C(=O)NOCCO)cc21 | -26.5% (inactive)
17 | CCc1cc(Cl)c(OC)c(C(=O)NC[C@@H]2CCCN2CC)c1O | -17.6% (inactive)
18 | COc1ccc(Nc2ccc(OC)cc2)cc1 | 0% [at 78.8 µM] (inactive)
19 | CCCN(CCC)C(=O)C(CCC(=O)O)NC(=O)c1ccccc1 (stereo not given) | 5.13% (inactive)
20 | CC(=O)O[C@H]1CC[C@@]2(C)C(=CC[C@@H]3[C@@H]2CC[C@]2(C)C(C(C)=O)=CC[C@@H]32)C1 | -9.64% (inactive)

Row | SMILES | activity, negative = cytotoxic
21 | O=Cc1ccc(O)c(O)c1O | 12.3% (inactive)
22 | O=[N+]([O-])c1nccn1CO[C@@H](CO)[C@H](O)CO | -9.15% (inactive)
23 | Cc1cn([C@@H]2O[C@H](CO)[C@@H](O)[C@@H]2F)c(=O)[nH]c1=O | 3.63% (inactive)
24 | NCCCN1CCN(CCCN)CC1 | 10.2% (inactive)
25 | Cc1nnc(SCC2=C(C(=O)O)N3C(=O)[C@@H](NC(=O)Cn4cnnn4)[C@H]3SC2)s1 | 2.76% (inactive)
26 | CCCCCCOc1ccc(N)cc1 | -17.1% (inactive)
27 | CC(Oc1c(Cl)cccc1Cl)C1=NCCN1 (stereo not given) | 6.13% (inactive)
28 | NCCC(O)(P(=O)(O)O)P(=O)(O)O | -0.914% (inactive)
29 | Cc1ccc([N+](=O)[O-])c(N)c1 | -26.8% (inactive)
30 | O=C(O[C@@H](C(=O)O)[C@@H](OC(=O)c1ccccc1)C(=O)O)c1ccccc1 | 10.8% [at 78.8 µM] (inactive)
31 | Nc1ccc(Oc2ccc(N)c(N)c2)cc1 | 5.56% (inactive)
32 | CC(C)(CO)[C@@H](O)C(=O)NCCC(=O)O | 12.6% [at 78.8 µM] (inactive)
33 | CCC1(C)NC(=O)NC1=O (stereo not given) | 0.715% (inactive)
34 | CC(C)(C)c1cccc(O)c1 | -0.942% (inactive)
35 | O=C(O)c1ccccc1Nc1cc(Cl)ccc1C(=O)O | -1.56% [at 28.5 µM] (inactive)
36 | CCC(=O)c1ccc2c(c1)N(CCCN(C)C)c1ccccc1S2 | -5.25% (inactive)
37 | CN(CCCN1c2ccccc2CCc2ccccc21)CC(=O)c1ccc(Cl)cc1 | -3.58% (inactive)
38 | CN1CCN(N)CC1 | 0.471% (inactive)
39 | CN1CCC[C@@H]1Cc1c[nH]c2ccc(CCS(=O)(=O)c3ccccc3)cc12 | -5.82% (inactive)
40 | CC1=C2[C@H](/C=C(\C)C(=O)O)CC[C@@H](C)[C@H]2CC1 | 7.58% [at 78.8 µM] (inactive)
